# Assay results: the supplement of paper PMC6555819
# Experiments:
# Test in all cases: PBM binding z-score (relative to random genomic background probes); higher = stronger binding; sequences stand for … in GC…GCGATTGACAGCGTAGAATGAAGG
# [1] = system: FXR:RXRa (NR concentration 270 nM, RXRa partner concentration 90 nM)
# Method in brief: (§1)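 Binding buffer was PBS pH 7.4 with 2% milk, 0.02% Triton X-100, 1 mM DTT, 0.2 mg/mL BSA and 0.4 mg/ml salmon testes DNA. In it, ligand-free nuclear receptor dimers were incubated 1 h on custom Agilent 4×180K protein-binding microarrays carrying double-stranded probes. Antibodies against each partner (one per run) detected binding, and z-scores were calculated against random background probes after regression normalization of scanned fluorescence.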
# [2] = system: LXRa:RXRa (NR concentration 270 nM, RXRa partner concentration 90 nM)
# Method in brief: as §1
# [3] = system: LXRa homodimer (NR concentration 270 nM)
# Method in brief: as §1
# [4] = system: LXRb:RXRa (NR concentration 270 nM, RXRa partner concentration 90 nM)
# Method in brief: as §1
# [5] = system: LXRb homodimer (NR concentration 270 nM)
# Method in brief: as §1
# [6] = system: PPARa:RXRa (NR concentration 270 nM, RXRa partner concentration 90 nM)
# Method in brief: as §1
# [7] = system: PPARg:RXRa (NR concentration 180 nM, RXRa partner concentration 90 nM)
# Method in brief: as §1
# [8] = system: PPARg:RXRa 270nM:90nM, anti-RXR (NR concentration 270 nM, RXRa partner concentration 90 nM)
# Method in brief: as §1
# [9] = system: PPARg:RXRa 30nM:10nM, anti-RXR (NR concentration 30 nM, RXRa partner concentration 10 nM)
# Method in brief: as §1
# [10] = system: PPARg:RXRa 90nM:30nM, anti-RXR (NR concentration 90 nM, RXRa partner concentration 30 nM)
# Method in brief: as §1
# [11] = system: PPARg:RXRa DBDmut IVT, anti-RXR (DBD mutation: RXRa K156A/R161A, NR concentration 270 nM, RXRa partner concentration 90 nM)
# Method in brief: as §1
# [12] = system: PPARg:RXRa IVT, anti-PPARg (NR concentration 270 nM, RXRa partner concentration 90 nM)
# Method in brief: as §1
# [13] = system: PPARg DBDmut:RXRa IVT, anti-PPARg (DBD mutation: PPARg1 K132A/R137A, NR concentration 270 nM, RXRa partner concentration 90 nM)
# Method in brief: as §1
# [14] = system: PPARg DBDmut IVT, anti-PPARg (DBD mutation: PPARg1 K132A/R137A, NR concentration 270 nM)
# Method in brief: as §1
# [15] = system: PPARg homodimer (NR concentration 180 nM)
# Method in brief: as §1
# [16] = system: PXR:RXRa (NR concentration 270 nM, RXRa partner concentration 90 nM)
# Method in brief: as §1
# [17] = system: PXR homodimer (NR concentration 270 nM)
# Method in brief: as §1
# [18] = system: RARa:RXR (NR concentration 270 nM, RXRa partner concentration 90 nM)
# Method in brief: as §1
# [19] = system: RARa homodimer (NR concentration 270 nM)
# Method in brief: as §1
# [20] = system: RARb:RXRa (NR concentration 270 nM, RXRa partner concentration 90 nM)
# Method in brief: as §1
Sequence,PBM binding z-score [1],PBM binding z-score [2],PBM binding z-score [3],PBM binding z-score [4],PBM binding z-score [5],PBM binding z-score [6],PBM binding z-score [7],PBM binding z-score [8],PBM binding z-score [9],PBM binding z-score [10],PBM binding z-score [11],PBM binding z-score [12],PBM binding z-score [13],PBM binding z-score [14],PBM binding z-score [15],PBM binding z-score [16],PBM binding z-score [17],PBM binding z-score [18],PBM binding z-score [19],PBM binding z-score [20]
ATATGTAGGTTAGCTGGGGTCATTGAGACTAGGC,4.97,5.62,2.48,4.62,1.35,5.24,5.52,5.03,2.46,4.26,6.54,6.07,2.23,1.29,2.75,6.11,3.42,5.49,0.751,2.9
AGAACGAGGGCAATGAGTTGATAGGACGGGTGGC,0.234,0.0995,-0.497,-0.197,-0.468,1.05,1.48,0.681,0.137,0.397,3.48,2.09,0.826,0.0416,-0.0695,1.12,5.45,0.114,-0.321,2
ATATGTAGGTTACATCCGGGTCATTCATGCTATG,2.21,4.15,1.59,3.05,0.928,4.55,6.16,5.07,2.55,4.45,7.49,7.53,5.06,3.54,3.61,3.79,1.66,3.83,1.2,2.23
CGTCAAAGTTCAAGGTATCGTAACAGAAAGCAGC,5.48,5.39,2.28,3.16,1.03,4.38,3.83,4.59,1.75,3.38,0.378,1.35,-0.37,0.459,2.03,3.81,1.91,3.09,1.17,4.93
TCTTGTAGTTCAACAGGAGGTTAAGAAAGATCGA,1.51,2.8,1,1.78,0.269,2.44,0.0566,1.66,2.29,1.89,1.24,0.804,0.436,-0.0772,1.16,3,0.574,2.75,0.938,2.56
ACTATTCGTTGAGACGAGGGCAACCGATAGGTTG,0.146,-0.0079,-0.194,0.132,0.215,0.431,0.548,0.366,0.255,0.115,0.199,0.823,1.01,0.89,0.322,0.447,0.0808,0.403,0.418,0.886
AGAACGAGGGCCATGAGTTGATAGCACGGGTGGC,-0.356,-0.437,-0.767,-0.687,-0.764,-0.163,0.614,-0.0464,-0.464,-0.23,0.174,0.141,-0.382,0.0603,-0.217,0.118,-0.232,-0.375,-0.362,0.632
GCATATAGGTAATACAAGGTGATAGTCCGATTGT,1.42,0.97,0.0526,-0.116,-0.184,0.93,1.32,0.737,0.438,0.536,4.05,2.84,1.05,1.46,0.142,0.0575,-0.157,0.688,0.359,-0.103
GCTTGTAGATCAAGGTTAAGAGAGACTAAGCTAA,-0.00904,0.508,-0.353,0.119,-0.894,1.36,0.796,2.03,0.342,1.44,1.35,1.01,0.118,-0.183,0.193,0.187,-0.0843,0.668,-0.213,0.688
TCTGCTAGGTCAGTTGGACAGCTAACGAGCTGCC,0.721,0.508,-0.846,-0.0468,0.424,1.12,0.413,1.36,1.23,1.21,2.28,2.83,0.449,0.399,-0.587,-0.183,-1.13,-0.205,-1.3,3.26
GGAACGAGGGCACTCGAGTTGATAGCATGGCGAT,0.375,2.3,-0.535,-0.145,-0.549,1.4,1.27,0.984,-0.139,0.362,4.02,3.11,0.411,-0.728,-0.479,2.52,-0.193,0.513,-0.815,1.93
AGAATGAGGTTAATAAGATCAGGGAATTGCGGTC,1.38,1.15,0.213,1.24,0.00596,2.74,1.75,2.22,0.516,1.58,3.37,2.89,0.759,0.384,1.23,1.06,0.151,1.48,0.329,1.58
TCTTGTAGATCTAGCAGGTTAAGAAAGCCTGAGT,0.335,0.398,-0.285,0.453,-0.499,0.695,-0.571,1.22,2.48,1.86,1.5,0.0743,0.126,0.6,-0.214,0.527,0.101,0.57,0.175,0.0972
